Source: PubChem BioAssay (NCI)
This is part of a sample that, as a whole, favours compounds with a hit. Of some 83,000 tested, about 20% had one in any assay.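 Compound tested at a single concentration for 48 hours in 96-well plates; a percent growth value below 10 was scored as active.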 Calls of active or inactive are those of the source.

The molecules below were run on T-47D breast (assay: NCI-60 one-dose screen, 48 h (100 = growth as untreated, 0 = no growth, -100 = all killed)). Settings: 10 µM unless noted.
Procedure: Growth inhibition of the T-47D human tumor cell line is measured as a screen for anti-cancer activity. Cells are grown in 96 well plates and exposed to the test compound for 48 hours. Compounds are tested at a single concentration, which is 10^-5 M for most compounds. The reported endpoint is percent growth (GI% or GIPRCNT), where numbers from 0 - 100% represent growth inhibition, and numbers from -100% - 0 represent cell death. For example, a value of 40 represents 60% growth inhibition. A value of 0 means no net growth occurred over the course of the experiment. A value of -40 indicates 40% of cells at the beginning of the experiment died by the end of the experiment. A value of -100 means all cells are dead at the end of the experiment.
NCI-60 Human Tumor Cell Lines Screen was performed using the standard one-dose NCI protocol, which is described in more detail at https://dtp.cancer.gov/discovery_development/nci-60/default.htm.
Compounds with GIPRCNT values below 10 were considered active. Activity score was based on GIPRCNT using the following formula: […]
Score is 0 for GIPRCNT values of 100 or above, 50 for GIPRCNT values of 0, and 100 for GIPRCNT values of -100.

Row | Compound | growth
1 | COc1ccc(C(=O)NC(=O)Nc2ccc3c(c2)NC(=O)/C3=C\c2[nH]c(C)c(C(=O)O)c2C)cc1 | 45.3% (inactive)
2 | Nn1c(CN2CCN(c3cc4c(cc3F)c(=O)c(C(=O)O)cn4C3CC3)CC2)n[nH]c1=S | 98.3% (inactive)
3 | COc1ccc2c(c1)OC(N)=C(C#N)C2c1ccc(F)c(F)c1 (stereo not given) | 46.8% (inactive)
4 | COc1cc2ncn3c(=O)c4c5c(sc4nc3c2cc1OC)CCCCC5 | 84.7% (inactive)
5 | Cc1cccc(NC(=O)CCc2ccc(N3C(N)=NC(N)=NC3(C)C)cc2)c1 | 73.1% (inactive)
6 | Cn1cnc([N+](=O)[O-])c1N1c2ccncc2Sc2ccncc21 | 86% (inactive)
7 | COc1ccc(/C=C2\CS(=O)(=O)C/C(=C\c3ccc(OC)cc3)C2=O)cc1 | 14.6% (inactive)
8 | CN(C)c1ccc(/C=N/n2c(-c3cc(F)c(Cl)cc3Cl)nn(CN3CCOCC3)c2=S)cc1 | 94.1% (inactive)
9 | CCOC(=O)n1cnc2c(Cl)ncnc21 | 100% (inactive)
10 | CO[C@H]1/C=C/C=C/C=C/C[C@H](OC(=O)[C@@H](C)NC(=O)C2CCCCC2)[C@H](C)[C@@H](O)/C(C)=C\CCC2=CC(=O)C=C(NC(=O)C1)C2=O | -15.1% (active)
11 | COc1ccc2c(c1)O/C(=C/c1ccc(OCC(=O)Nc3ccc(S(N)(=O)=O)cc3)cc1)C2=O | 97.2% (inactive)
12 | COc1cc(NC(=O)C#Cc2ccccc2)c(OC)cc1Cl | 71.1% (inactive)
13 | CCC(CC(C)C)Nc1ccc(NC(CC)CC(C)C)cc1 (stereo not given) | 69.2% (inactive)
14 | O=C(Nc1ccc(Cl)c(Cl)c1)Nc1ccc(Cl)c([N+](=O)[O-])c1 | -2.12% (active)
15 | O=C(Nc1ccc(-n2cc(-c3ccncc3)c(-c3ccc(O)c(Cl)c3)n2)cc1)Nc1ccc(Cl)c(C(F)(F)F)c1 | 29.2% (inactive)
16 | Nc1ncnc2c1ccn2-c1cccc(NC(=O)c2cccc(C(F)(F)F)c2)c1 | 59.2% (inactive)
17 | COc1cc(/C=C/C(=O)c2c(C)[n+]([O-])c3ccccc3[n+]2[O-])ccc1O | 111% (inactive)
18 | CCNc1ncnc2n[nH]nc12 | 99.2% (inactive)
19 | C=C1C(=O)O[C@H]2[C@H]1CC/C(COC(=O)c1cc(OC)c(OC)c(OC)c1)=C\CC[C@@]1(C)O[C@@H]21 | -38.7% (active)
20 | CCc1ccc(C2=C/C(=C/c3ccc(Cl)cc3)C(=O)N2CCc2ccc(S(N)(=O)=O)cc2)cc1 | 0.105% (active)

Row | Compound | growth
21 | COc1cc(NS(=O)(=O)c2ccc(N)cc2)ncn1 | 103% (inactive)
22 | O[C@@H]1CCO[C@H](c2ccc3ccccc3c2)C1 | 89.4% (inactive)
23 | CC(=O)n1cc(/C=C2\N=C(c3ccc(Cl)cc3)N(c3ccc(S(=O)(=O)Nc4nccs4)cc3)C2=O)c2ccccc21 | 55.3% (inactive)
24 | CCc1c(C)c2cc3nc(NCc4ccccc4)oc3c(C)c2oc1=O | 47.2% (inactive)
25 | CCCCCCCCCCCC(=O)OCCNC(=O)C[n+]1ccccc1 | 95.3% (inactive)
26 | Cc1c(NC(=O)c2sc3nc4c(cc3c2N)CN(Cc2ccccc2)CC4)cccc1C(F)(F)F | 48.9% (inactive)
27 | CC(=O)Nc1ccc(OC(=O)c2ccccc2O)cc1 | 100% (inactive)
28 | Nc1nc(-c2cc3c(cc2Cl)NC(=O)/C3=C/c2ccccc2)cs1 | 7.52% (active)
29 | COc1cc(NC(C)CCCN2C(=O)c3ccccc3C2=O)c2nc(C)ccc2c1OC (stereo not given) | 95.1% (inactive)
30 | OC[C@@H](O)C(O[C@@H]1O[C@H](CO)[C@H](O)[C@H](O)[C@H]1O)[C@H](O)[C@@H](O)CO (stereo not given in full) | 105% (inactive)
31 | COc1ccc(-c2cc3ccc(N(C)C)cc3nc2N)c(F)c1 | 24.3% (inactive)
32 | CN1CCN(Cn2nc(-c3cc(Cl)cc(Cl)c3Cl)n(/N=C/c3ccc(Cl)cc3)c2=S)CC1 | 94.9% (inactive)
33 | COC1OCC(OS(=O)(=O)c2ccc(C)cc2)C(OC(=O)c2ccccc2)C1OC(=O)c1ccccc1 (stereo not given) | 44.4% (inactive)
34 | CCC1S/C(=N\N=C(/C)c2cc3ccccc3o2)N(c2ccccc2)C1=O (stereo not given) | 85.1% (inactive)
35 | OC(COc1ccccc1Cl)CN1CCN(c2ccc(Cl)cc2)CC1 (stereo not given) | 101% (inactive)
36 | COc1ccc(-c2nn(-c3ccc(NC(=O)Nc4ccc(Cl)c(Cl)c4)cc3)cc2-c2ccncc2)cc1Cl | 22.4% (inactive)
37 | COC(=O)Nc1nc2ccc(Sc3ccccc3)cc2[nH]1 | 60.8% (inactive)
38 | Nc1nc(Nc2ccc(OCc3cccc(F)c3)cc2)c2c(n1)[nH]c1ccc(O)cc12 | -59.8% (active)
39 | CCOC(=O)c1noc2c1CCc1c-2cn(Cc2ccc(OC)cc2)c1-c1cc(OC)c(OC)c(OC)c1 | 40.9% (inactive)
40 | Nc1nccc(=S)[nH]1 | 99.6% (inactive)
